Rows were chosen to be rich in hits. Some 1.2% of all compounds tested hit in one or more screens of this group.
PLK1 inh – inhibitors of human PLK1 kinase; P53350; recombinant PLK1 kinase, TR-FRET peptide phosphorylation; inhibition, % at 10 µM; hit rate 0.53% among 97,000;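 active = inhibition of 50% or more in the single-concentration screen; inactive = inhibition below 50%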;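 note: 0% = DMSO max control and 100% = H-89 dihydrochloride min control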
LYP inh 2 – inhibitors of human LYP (PTPN22) phosphatase. Q9Y2R2. recombinant LYP catalytic domain, DiFMUP fluorescence. inhibition, % at 2 µM. hit rate 0.21% among 96,000;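 active = inhibition at 2 µM at or above a set limit, the screen mean plus 3 SD, cut at about 24% in these data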;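 note: 0% = DMSO with enzyme and 100% = enzyme fully blocked by orthovanadate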
Plk1 PBD FP – Plk1 (human) PBD binding inhibition; Plk1 PBD phosphopeptide binding, fluorescence polarization; P53350; hit rate 0.13% among 97,000; inhibition, %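 (tested at about 20 µM)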; AID 693; in the data active = inhibition above about 34%, passing the limit was not always enough
LYP act – increases human PTPN22 phosphatase activity. Q9Y2R2. hit rate 0.11% among 96,000. AID 697. activation, % at 2 µM. recombinant LYP, DiFMUP fluorescence; 0 = plate median, 100 = signal doubled;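 active = activation at 2 µM above a set limit, the mean plus 5 SD, cut at about 37% in these data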
EphB4 ephrin blk – blocks human EphB4 binding to ephrin-B2; P54760; EphB4 LBD / TNYL-RAW-Alexa532 peptide, fluorescence polarization; inhibition, % at 7 µM; hit rate 0.15% among 97,000; AID 720;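 active = inhibition above the screen-wide mean inhibition plus 3 SD, cut at about 15% in these data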;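 note: 0% = DMSO wells and 100% = excess unlabeled TNYL-RAW peptide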
An asterisk follows results filed as active; · = not tested or not shown; [ ] = dose if it differs, or a comment.

SMILES	PLK1 inh	LYP inh 2	Plk1 PBD FP	LYP act	EphB4 ephrin blk
Cc1cccc(CSc2nc(N)c(C#N)c(-c3cccs3)c2C#N)c1	-9.7	-9.6	-5.3	9.5	17.1*
Cc1cc(Cl)ccc1OC(C)C(=O)N1CCCN(C(=O)C(C)Oc2ccc(Cl)cc2C)CC1 (stereo unspecified)	-12.8	3.4	9.7	-1.1	2.9
COc1ccc(S(=O)(=O)N2CC3CCCN3c3ccc(C(F)(F)F)cc32)cc1 (stereo unspecified)	-11.5	14.2	-14.5	-10.7	0.0
COC(=O)CSc1nc2ccc(C)cc2[nH]1	-1.1	-13.0	-9.0	15.0	-3.4
Cc1ccc(-c2nnc(SCC(=O)Nc3nccs3)n2N)cc1	62.6*	-10.7	-20.8	10.1	4.6
CCNc1nc(N)c(C(=O)c2ccc(Cl)s2)s1	68.2*	-3.1	-25.5	0.6	-5.1
CCn1c(CSc2nc3ccccc3s2)nnc1SCC(=O)c1ccc(O)c(O)c1	-2.9	45.5*	17.5	-44.5	0.3
CC1CC(C)CN(C2CCN(Cc3cccnc3)CC2)C1 (stereo unspecified)	-9.6	4.3	0.8	-1.4	6.2
COC(=O)c1cc(Br)c(=O)n(CCC2=CCCCC2)c1	-12.0	-2.2	36.7	0.8	-4.4
CCCCNC(=O)CS(=O)Cc1nc(-c2cccs2)oc1C (stereo unspecified)	58.6*	·	2.8	·	3.4
COc1ccccc1C1CC(c2c(-c3ccccc3)c3cc(Cl)ccc3[nH]c2=O)=NN1S(C)(=O)=O (stereo unspecified)	-5.4	13.5	-27.9	-12.0	16.6*
COc1cccc(-c2csc3nc[nH]c(=O)c23)c1	60.9*	-3.4	-8.4	-1.9	-5.2
Cc1cc(-c2ccccc2)n2ncc(C#N)c2n1	54.3*	·	23.8	·	1.1
Cn1c(SCC(=O)Nc2nc3ccccc3s2)nnc1-c1ccccc1	-26.3	13.5	-6.1	-12.1	6.5
CC1(C)Cc2c(c(N3CCOCC3)nc3sc4c(NCc5ccccc5)nnnc4c23)CS1	-8.7	12.3	-13.6	-9.7	3.5
N#Cc1nc(COc2ccccc2F)oc1NCCc1ccccc1	-7.0	6.3	-39.2	-6.5	-5.3
Cc1ccc2c(Cl)cc(Cl)c(OCC(=O)NCc3ccco3)c2n1	15.0	30.3*	-4.4	-28.0	11.7
Cc1nc2ccc(Cl)cc2nc(C)/c1=N\O	-4.7	4.3	-13.3	-4.9	12.2
c1ccc2c(N3CCCCC3)nc(N3CCCCC3)nc2c1	0.9	-9.6	1.0	6.6	-2.9
CCCCSc1nc(N)c(C#N)c(-c2cccs2)c1C#N	-9.3	-3.4	-24.0	0.8	-0.4
O=C(NCCCO)Nc1ccc2nc(-c3ccco3)c(-c3ccco3)nc2c1	52.1*	13.2	-19.5	-11.4	0.0
CC1CCN(C(=O)Cn2c(SCC(=O)Nc3nccs3)nc3ccccc32)CC1	61.0*	-8.5	25.3	7.7	-2.5
O=C(CN1C(=O)c2ccccc2S1(=O)=O)N1CCc2ccccc2C1	-1.1	-6.4	36.0	4.2	-0.5
Cc1ccc(NC(=O)CN2C(=O)S/C(=C\c3cccn3-c3cccc(C(=O)O)c3)C2=O)c(C)c1	-8.3	49.6*	1.1	-48.3	-8.7
Cc1nn(-c2ccccc2)c(C)c1/C=N/NC(=O)c1cc(C2CC2)[nH]n1	-5.2	9.2	14.0	-4.2	-3.4
SMILES	PLK1 inh	LYP inh 2	Plk1 PBD FP	LYP act	EphB4 ephrin blk
CCn1c(CSc2nnc3ccccn23)nc2cc(C(=O)O)ccc21	11.2	1.0	-14.7	-3.9	27.1*[fluorescence artefact?]
CCOc1ccc(N2C(=O)c3ccccc3C2=O)cc1	-0.5	0.7	2.5	-1.6	1.3
C/C(=N\NC(=O)c1ccc(Cl)cc1)c1ccc(Br)s1	-6.8	-6.0	67.4*	9.6	-4.3
Cc1cccc(-c2noc(CN(C(=O)C(c3ccccc3)c3ccccc3)C(C)C)n2)c1	2.6	2.4	17.1	-3.8	-6.6
Cc1oc(-c2cccc(Cl)c2)nc1CN1CCCC(C(=O)NC(C)c2ccc3c(c2)OCCO3)C1 (stereo unspecified)	56.0*	·	4.4	·	-7.0
Cc1cc(SCC(=O)N/N=C/c2ccc(O)c(O)c2O)c(C)cc1Br	16.8	57.4*	-5.3	-56.6	0.5
COc1cc(/C=N/NC(=O)CSc2cc(C)c(Br)cc2C)ccc1O	-7.1	-7.3	7.1	5.6	1.4
Cc1ccc(C(=O)O)cc1S(=O)(=O)N1CCOCC1	0.3	-5.8	2.6	1.4	-1.2
COCc1cc(C)nc(SCC(=O)Nc2cccc(C)c2C)c1C#N	-4.9	-1.1	-6.6	2.0	4.5

From PubChem
